# In PubChem BioAssay AID743088 (The Scripps Research Institute Molecular Screening Center, 2013):
# Unmarked numbers belong to inactive results.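 Rule for the calls: active = binding inhibited by at least 50%, or stimulated by at least 50%, shown as inhibition of -50% or lower; inactive = the rest.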
# Tested on: Rolipram
# Assay: off-target binding across receptor panel, profiling panel, selectivity assay for AVPR1a antagonist project, biochemical, Panlabs HitProfilingScreen (AID 743088)
# Details: Panlabs radioligand binding panel, 30 targets, at 10 µM, hits give high values
structure (smiles),measurement,value
O=C(C1CCN(c2ccc(Cl)cn2)CC1)N(CC1CC1)c1ccc(Cl)cc1,inhibition of binding,-3%
